PubChem BioAssay AID492956 (The Scripps Research Institute Molecular Screening Center, 2010)
Out of some 340,000 compounds screened, about 3,300 (0.97%) were called active.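 The calls were made as follows: active = inhibition above the mean over all tested compounds plus 3 SD (cut at about 30% in these data); inactive = the rest.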 This excerpt belongs to a sample that is enriched for actives.

biological target: Platelet-activating factor acetylhydrolase 2, cytoplasmic (Homo sapiens) (UniProt Q99487); experiment: PAFAH2 enzyme inhibitors, primary screen, biochemical, fluorescence polarization, human (AID 492956); conditions: recombinant PAFAH2, FP-rhodamine activity probe, at 3.39 µM, hits give high values;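 also: inhibitors block probe labeling of enzyme so polarization drops; 0% = enzyme with DMSO and 100% = wells lacking PAFAH2 protein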

Row | SMILES | inhibition
1 | O=C(Cn1c(=O)n(CC2CS2)c2ccccc21)N1CCCCC1 (stereo not given) | -1.23% (inactive)
2 | COc1cccc(N2C(=O)NC(=O)/C(=C\c3cn(C)c4ccccc34)C2=O)c1 | 53% (active)
3 | C[C@]12CCCCC1=CC(=O)C1C2CC[C@@]2(C)C1C[C@@H](F)[C@@H]2O (stereo not given in full) | 2.89% (inactive)
4 | N=c1ccccn1Cc1ccccc1 | 1.19% (inactive)
5 | CC12CCC(O)CC1CCC1C2CCC2(C)C(C(=O)CC(O)C(F)(F)F)CCC12 (stereo not given) | 2.7% (inactive)
6 | Cc1cccc(N2C(=O)NC(=O)/C(=C\c3cnn(-c4ccccc4)c3)C2=O)c1 | 38.8% (active)
7 | Cc1ccnc(-n2c(C)cc(/C=C3\C(=O)NC(=S)N(C)C3=O)c2C)c1 | -2.99% (inactive)
8 | CCN1CCN(c2nc3c(c(=O)[nH]2)CCC3)CC1 | 1.82% (inactive)
9 | O=C(CCNS(=O)(=O)c1ccccc1)Nc1ccc(Cl)cc1C(=O)c1ccccc1 | -0.4% (inactive)
10 | COc1ccccc1N=C1SCCCN1C | 5.93% (inactive)
11 | C=CCN1C(=O)NC(=O)/C(=C/c2ccc(OCC(=O)Nc3ccc(C)cc3)cc2)C1=O | 5.48% (inactive)
12 | COc1ccc(C(=O)C2CCCN(Cc3ccc(C)s3)C2)cc1OC (stereo not given) | 1.55% (inactive)
13 | Cc1ccc(S(=O)(=O)N(C)c2ccc(C(=O)NCC3(N(C)C)CCCCC3)cc2)cc1 | -2.88% (inactive)
14 | CCc1nc2ccccc2c(=O)n1-c1cccc(OC)c1 | 0.9% (inactive)
15 | COc1ccc(N2C(=O)/C(=C/c3ccco3)C(=O)NC2=S)cc1 | 59.1% (active)
16 | O=C(N/N=C/c1c(O)n(C2CC2)c(=S)[nH]c1=O)c1ccccc1Cl | -27.8% (inactive)
17 | CCN(CC)C(=O)Oc1ccc(NC(=O)N2CCOCC2)cc1 | 6.33% (inactive)
18 | CN1CCN(C(=S)SCC(=O)Nc2ccc(Cl)cc2C(=O)c2ccccc2)CC1 | 5.69% (inactive)
19 | O=C1NC(=O)N(c2ccccc2)C(=O)/C1=C/c1ccc([N+](=O)[O-])s1 | 38.4% (active)
20 | Cc1c(C(=O)O)cccc1-n1c(C)cc(/C=C2\C(=O)NC(=O)N(c3ccc4c(c3)OCO4)C2=O)c1C | 14.2% (inactive)
21 | NCCc1ccc(S(=O)(=O)F)cc1 | 86% (active)
22 | CCN1CCN(c2ccc([N+](=O)[O-])cc2C#N)CC1 | 9.87% (inactive)
23 | CC(C)c1ccc(-n2c(O)c(/C=N/N3CCOCC3)c(=O)[nH]c2=S)cc1 | -8.3% (inactive)
24 | CC12CCC3C(CCC4CC(=O)CCC43C)C1CC(=NO)C2=O (stereo not given) | 5.08% (inactive)
25 | O=C(COC(=O)c1ccccc1)Nc1ccc(Cl)cc1C(=O)c1ccccc1 | 45% (active)
26 | O=C1NC(=O)N(c2ccc(F)cc2)C(=O)/C1=C/c1ccc2c(c1)CCCN2Cc1ccccc1 | 6.73% (inactive)
27 | COc1ccc(-n2c(-c3ccccc3)nc3ccccc3c2=O)cc1 | -4.87% (inactive)
28 | CC(Cc1cccs1)NCc1ccc(Cl)cc1 (stereo not given) | 4.46% (inactive)
29 | CC(C)CN1CCN(Cc2ccccc2C(F)(F)F)CC1CCO (stereo not given) | 4.28% (inactive)
30 | COc1ccc2[nH]c3c(c2c1)CCN[C@H]3C | -4.46% (inactive)
